Laboratory results: PubChem BioAssay (EPA / NIEHS)
Results filed as inconclusive are left out. Calls of active or inactive are those of the source. The calls were made as follows, unless noted: active = hit-call score of the fitted dose curve at least 0.9, where 1 is the maximum; inactive = score below 0.9.

Key:
THRA (gene 7067) = THRA (gene 7067) (UniProt P10827); test: TOX21_TRA_COA_Agonist_Followup_ratio: Tox21 Thyroid Hormone Receptor alpha Agonism through Coactivator Recruitment Follow-Up Assay, Ratio (AID 2283948)
Sequence of THRA (gene 7067) (P10827 whole entry, looked up, the tested form may be a part): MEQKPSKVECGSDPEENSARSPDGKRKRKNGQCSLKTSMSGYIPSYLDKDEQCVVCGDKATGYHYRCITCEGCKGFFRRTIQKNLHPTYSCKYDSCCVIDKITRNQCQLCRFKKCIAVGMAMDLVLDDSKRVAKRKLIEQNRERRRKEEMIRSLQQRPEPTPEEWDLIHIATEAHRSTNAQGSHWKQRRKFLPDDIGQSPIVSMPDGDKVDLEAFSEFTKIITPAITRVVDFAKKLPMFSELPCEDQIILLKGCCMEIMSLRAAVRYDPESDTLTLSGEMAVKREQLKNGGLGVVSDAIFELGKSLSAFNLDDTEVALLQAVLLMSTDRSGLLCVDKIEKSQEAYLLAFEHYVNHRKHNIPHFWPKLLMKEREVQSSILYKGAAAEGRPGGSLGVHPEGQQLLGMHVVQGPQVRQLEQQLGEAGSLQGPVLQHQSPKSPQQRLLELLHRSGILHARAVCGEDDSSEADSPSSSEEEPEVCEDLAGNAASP
In short: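 Read-out is the 520/495 nm emission ratio (ex 340 nm), scaled between DMSO-only wells as 0% and T3 wells as 100%. It reflects fluorescein-SRC-2 peptide recruitment to GST-TRα LBD detected via terbium anti-GST antibody.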

[1] = TOX21_TRB_BLA_Agonist_Followup_viability: Viability Assessment in the Tox21 Thyroid Hormone Receptor beta Agonism Beta-lactamase (BLA) Follow-Up Assay (AID 2283956; active = hit-call score of the fitted dose curve at least 0.9, where 1 is the maximum)
In short: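 TRb-bla HEK293T cells (GAL4-DBD/human TRb LBD) in 2% charcoal-stripped FBS medium were exposed 18 h at 37C to 11 concentrations in triplicate. CellTiter-Glo ATP luminescence was read after 30 min at room temperature, with bidirectional fitting against DMSO.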

THRB (gene 7068) [2] = biological target: THRB (gene 7068) (UniProt P10828); test: TOX21_TRB_COA_Agonist_Followup_ratio: Tox21 Thyroid Hormone Receptor beta Agonism through Coactivator Recruitment Follow-Up Assay, Ratio (AID 2283963)
Sequence of THRB (gene 7068) (P10828 whole entry, looked up, the tested form may be a part): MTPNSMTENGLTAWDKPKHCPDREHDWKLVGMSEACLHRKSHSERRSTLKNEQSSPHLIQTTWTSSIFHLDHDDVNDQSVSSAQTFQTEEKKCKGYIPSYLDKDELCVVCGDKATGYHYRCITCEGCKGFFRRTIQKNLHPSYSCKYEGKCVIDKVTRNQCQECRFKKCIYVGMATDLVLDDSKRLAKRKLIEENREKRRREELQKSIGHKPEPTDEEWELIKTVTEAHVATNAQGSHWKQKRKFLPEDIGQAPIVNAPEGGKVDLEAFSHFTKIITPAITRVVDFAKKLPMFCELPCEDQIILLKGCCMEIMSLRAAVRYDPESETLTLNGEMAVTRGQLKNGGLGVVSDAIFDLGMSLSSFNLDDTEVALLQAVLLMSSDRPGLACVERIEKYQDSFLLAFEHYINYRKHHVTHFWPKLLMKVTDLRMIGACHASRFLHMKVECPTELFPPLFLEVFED
In short: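 Agonism is measured as coactivator recruitment in a purified-protein TR-FRET format, using GST-TRβ LBD at 5.0 nM, fluorescein-SRC-2 peptide at 200 nM and Tb-labeled anti-GST antibody at 2 nM. Values are 520:495 nm ratios relative to DMSO (0%) and T3 (100%).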

[3] = biological target: Retinoic acid receptor RXR-alpha (Homo sapiens) (UniProt P19793); test: TOX21_TR_RXR_BLA_Agonist_Followup_ratio: Tox21 Thyroid Hormone Receptor beta Retinoid X Receptor alpha (RXRa) Agonism Beta-lactamase (BLA) Follow-Up Assay, Ratio (AID 2283968; active = hit-call score of the fitted dose curve at least 0.9, where 1 is the maximum)
Sequence of Retinoic acid receptor RXR-alpha (Homo sapiens) (P19793 whole entry, looked up, the tested form may be a part): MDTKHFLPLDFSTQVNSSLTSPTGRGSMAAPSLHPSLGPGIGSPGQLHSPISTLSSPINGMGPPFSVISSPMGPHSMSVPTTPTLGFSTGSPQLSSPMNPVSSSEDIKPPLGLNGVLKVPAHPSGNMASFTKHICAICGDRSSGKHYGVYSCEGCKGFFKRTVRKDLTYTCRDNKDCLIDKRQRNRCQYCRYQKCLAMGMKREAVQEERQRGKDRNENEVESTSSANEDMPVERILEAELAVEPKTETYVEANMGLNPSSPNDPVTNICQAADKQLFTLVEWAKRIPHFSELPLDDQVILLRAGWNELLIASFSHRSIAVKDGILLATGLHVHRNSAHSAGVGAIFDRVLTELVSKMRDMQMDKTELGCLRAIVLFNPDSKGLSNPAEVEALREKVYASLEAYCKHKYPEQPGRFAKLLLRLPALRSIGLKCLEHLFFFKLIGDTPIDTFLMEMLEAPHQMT
In short: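 This follow-up tests whether responses seen in the TR GH3 luciferase agonist screen are specific, using a GAL4-driven beta-lactamase reporter for RXRa in HEK293T cells. Compound exposure lasts 16 h; signal is the cleaved/uncleaved substrate ratio.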

[4] = TOX21_TR_RXR_BLA_Agonist_Followup_viability: Viability Assessment in the Tox21 Thyroid Hormone Receptor beta Retinoid X Receptor alpha (RXRa) Agonism Beta-lactamase (BLA) Follow-Up Assay (AID 2283970; active = hit-call score of the fitted dose curve at least 0.9, where 1 is the maximum)
In short: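 In qHTS format, RXRa-bla HEK293T cells (2,500/well) received compound for 16h. ATP content was then measured with CellTiter-Glo, and responses were fitted bidirectionally relative to DMSO controls.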

THRB (gene 7068) [5] = biological target: THRB (gene 7068) (UniProt P10828); test: TOX21_TRB_BLA_Agonist_Followup_ratio: Tox21 Thyroid Hormone Receptor beta Agonism Beta-lactamase (BLA) Follow-Up Assay, Ratio (AID 2283954; active = hit-call score of the fitted dose curve at least 0.9, where 1 is the maximum)
In short: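 Human TRβ LBD–GAL4 DBD fusion in GeneBLAzer UAS-bla HEK293T cells; 11 concentrations in triplicate, 18 h at 37°C/5% CO2, T3 as agonist control. CCF4-AM substrate 2 h at room temperature; 460:530 nm ratio fitted for gain of signal versus DMSO.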

[6] = CCTE_Harrill_HTTr_Viability_MCF7: CCTE's 6-hour Cell Viability Assessment for the High-Throughput Transcriptomics (HTTr) Platform, in MCF-7 cells cultured in DMEM + 10% fetal bovine serum, Harrill Lab (AID 2284010)
In short: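 Viability measured through PI dye exclusion by high-content imaging at 6 h post-dosing.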

[7] = CCTE_Harrill_HTTr_Apoptosis_MCF7: CCTE's 6-hour Apoptosis Assessment for the High-Throughput Transcriptomics (HTTr) Platform, in MCF-7 cells cultured in DMEM + 10% fetal bovine serum, Harrill Lab (AID 2284011)
In short: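 MCF-7 cells in DMEM + 10% fetal bovine serum were exposed to chemicals for 6 hours over an eight-point dilution series. Caspase-3/7 activation was imaged by high content imaging with CellEvent Caspase 3/7 Green; bidirectional fitting used DMSO as baseline.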

CC1(C)COP(Oc2ccccc2)OC1
outcome (THRA (gene 7067)): inactive
outcome [1]: inactive
outcome (THRB (gene 7068) [2]): inactive
outcome [3]: inactive
outcome [4]: inactive

O=C(Cl)OCCOCCOC(=O)Cl
outcome (THRA (gene 7067)): inactive
outcome (THRB (gene 7068) [5]): inactive
outcome [1]: inactive
outcome (THRB (gene 7068) [2]): inactive
outcome [3]: inactive

O=C1C=CC(=O)c2ccccc21
AC50 [6]: 69.1 µM (active)
AC50 [7]: 60.4 µM (active)

COc1nn(C(=O)NS(=O)(=O)c2ccccc2OC(F)(F)F)c(=O)n1C
outcome [6]: inactive
outcome [7]: inactive

C1CCC(C2CCCCC2)CC1
outcome [6]: inactive
outcome [7]: inactive

O=C1C[C@@H]2OCC=C3CN4CC[C@]56c7ccccc7N1[C@H]5[C@H]2[C@H]3C[C@H]46
outcome [6]: inactive
outcome [7]: inactive

C[CH2][Hg][S]c1ccccc1C(=O)O
AC50 [6]: 49.1 µM (active)
outcome [7]: inactive

Cc1cc(C(C)(C)c2ccc(O)c(C)c2)ccc1O
outcome [6]: inactive
outcome [7]: inactive

CCN(N=O)C(N)=O
outcome [6]: inactive
outcome [7]: inactive

CC(C=O)Cc1ccc2c(c1)OCO2 (centres undefined)
outcome [6]: inactive
outcome [7]: inactive

CCOC(=O)c1ccccc1S(=O)(=O)NC(=O)Nc1nc(Cl)cc(OC)n1
outcome [6]: inactive
outcome [7]: inactive

Oc1c(Br)cc(Br)cc1Br
outcome [6]: inactive
outcome [7]: inactive

C[C@@H]1O[C@@H](O[C@H]2C[C@@H](O)[C@]3(CO)[C@H]4[C@H](O)C[C@]5(C)[C@@H](C6=CC(=O)OC6)CC[C@]5(O)[C@@H]4CC[C@]3(O)C2)[C@H](O)[C@H](O)[C@H]1O
outcome [6]: inactive
outcome [7]: inactive

COc1ccccc1N
outcome [6]: inactive
outcome [7]: inactive

O=C(NC(=O)c1c(F)cccc1F)Nc1ccc(Cl)cc1
outcome [6]: inactive
outcome [7]: inactive

O=[N+]([O-])c1cccc2ccccc12
outcome [6]: inactive
outcome [7]: inactive

CN(C1CCCCC1)C1CCCCC1
outcome [6]: inactive
outcome [7]: inactive

CCOP(=O)(OCC)OC(=CCl)c1ccc(Cl)cc1Cl
outcome [6]: inactive
outcome [7]: inactive

CC(C)[C@H](C(=O)OC(C#N)c1cccc(Oc2ccccc2)c1)c1ccc(OC(F)F)cc1 (some centres undefined)
outcome [6]: inactive
outcome [7]: inactive

O=c1[nH]c2ccccc2n1C1CCN(CCCC(c2ccc(F)cc2)c2ccc(F)cc2)CC1
AC50 [6]: 77.9 µM (active)
AC50 [7]: 60.9 µM (active)

OCC(c1ccc(Cl)cc1)c1ccc(Cl)cc1
outcome [6]: inactive
outcome [7]: inactive

CC(C)O.CC(C)O.OCCN(CCO)CCO.OCCN(CCO)CCO.[Ti]
outcome [6]: inactive
outcome [7]: inactive

Clc1cccc(Cl)c1
outcome [6]: inactive
outcome [7]: inactive

Clc1cnc(Oc2ccc(Oc3ncc(Cl)cc3Cl)cc2)c(Cl)c1
outcome [6]: inactive
outcome [7]: inactive

CCOP(=S)(OCC)O/N=C(\C#N)c1ccccc1
outcome [6]: inactive
outcome [7]: inactive

CC1CC(=O)O1 (centres undefined)
outcome [6]: inactive
outcome [7]: inactive

CCOC(=O)CCN(SN(C)C(=O)Oc1cccc2c1OC(C)(C)C2)C(C)C
outcome [6]: inactive
outcome [7]: inactive

O=NN1CCCCCC1
outcome [6]: inactive
outcome [7]: inactive

C=CCN=C=S
outcome [6]: inactive
outcome [7]: inactive

C[C@H]1C(=O)O[C@@H]2CCN3CC=C(COC(=O)[C@](C)(O)[C@]1(C)O)[C@H]23
outcome [6]: inactive
outcome [7]: inactive

O=NN1CCOCC1
outcome [6]: inactive
outcome [7]: inactive

CCCCCCCCCCCCCCC(Br)C(=O)O (centres undefined)
outcome [6]: inactive
outcome [7]: inactive

N#CCCC(Br)(C#N)CBr (centres undefined)
outcome [6]: inactive
outcome [7]: inactive

COC(=O)c1cc(Oc2ccc(Cl)cc2Cl)ccc1[N+](=O)[O-]
outcome [6]: inactive
outcome [7]: inactive

Nc1nc(N)nc(Cl)n1
outcome [6]: inactive
outcome [7]: inactive

C#C[C@]1(O)CC[C@H]2[C@@H]3CCC4=CC(=O)CC[C@]4(C)[C@H]3CC[C@@]21C
outcome [6]: inactive
outcome [7]: inactive

CC(C)(C)c1ccc(CCOc2ncnc3ccccc23)cc1
outcome [6]: inactive
outcome [7]: inactive

COCC(=O)N(c1c(C)cccc1C)[C@H](C)C(=O)OC
outcome [6]: inactive
outcome [7]: inactive

N#CS
outcome [6]: inactive
outcome [7]: inactive
